Experimental data reported in the supplement of paper PMC6555819.

Experiments:
Assay in all cases: PBM binding z-score (relative to random genomic background probes); higher = stronger binding; sequences stand for … in GC…GCGATTGACAGCGTAGAATGAAGG
[1] = test system: FXR:RXRa (NR concentration 270 nM, RXRa partner concentration 90 nM)
How it was run: (§1)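 Random background probes are the reference for binding z-scores. These scores derive from regression-normalized fluorescence on custom Agilent 4×180K protein-binding microarrays incubated 1 h with ligand-free nuclear receptor dimers. Binding was detected with antibodies against each partner (one per run).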

[2] = test system: LXRa:RXRa (NR concentration 270 nM, RXRa partner concentration 90 nM)
How it was run: as §1

[3] = test system: LXRa homodimer (NR concentration 270 nM)
How it was run: as §1

[4] = test system: LXRb:RXRa (NR concentration 270 nM, RXRa partner concentration 90 nM)
How it was run: as §1

[5] = test system: LXRb homodimer (NR concentration 270 nM)
How it was run: as §1

[6] = test system: PPARa:RXRa (NR concentration 270 nM, RXRa partner concentration 90 nM)
How it was run: as §1

[7] = test system: PPARg:RXRa (NR concentration 180 nM, RXRa partner concentration 90 nM)
How it was run: as §1

[8] = test system: PPARg:RXRa 270nM:90nM, anti-RXR (NR concentration 270 nM, RXRa partner concentration 90 nM)
How it was run: as §1

[9] = test system: PPARg:RXRa 30nM:10nM, anti-RXR (NR concentration 30 nM, RXRa partner concentration 10 nM)
How it was run: as §1

[10] = test system: PPARg:RXRa 90nM:30nM, anti-RXR (NR concentration 90 nM, RXRa partner concentration 30 nM)
How it was run: as §1

[11] = test system: PPARg:RXRa DBDmut IVT, anti-RXR (DBD mutation: RXRa K156A/R161A, NR concentration 270 nM, RXRa partner concentration 90 nM)
How it was run: as §1

[12] = test system: PPARg:RXRa IVT, anti-PPARg (NR concentration 270 nM, RXRa partner concentration 90 nM)
How it was run: as §1

[13] = test system: PPARg DBDmut:RXRa IVT, anti-PPARg (DBD mutation: PPARg1 K132A/R137A, NR concentration 270 nM, RXRa partner concentration 90 nM)
How it was run: as §1

[14] = test system: PPARg DBDmut IVT, anti-PPARg (DBD mutation: PPARg1 K132A/R137A, NR concentration 270 nM)
How it was run: as §1

[15] = test system: PPARg homodimer (NR concentration 180 nM)
How it was run: as §1

[16] = test system: PXR:RXRa (NR concentration 270 nM, RXRa partner concentration 90 nM)
How it was run: as §1

[17] = test system: PXR homodimer (NR concentration 270 nM)
How it was run: as §1

[18] = test system: RARa:RXR (NR concentration 270 nM, RXRa partner concentration 90 nM)
How it was run: as §1

[19] = test system: RARa homodimer (NR concentration 270 nM)
How it was run: as §1

[20] = test system: RARb:RXRa (NR concentration 270 nM, RXRa partner concentration 90 nM)
How it was run: as §1

| Sequence | PBM binding z-score [1] | PBM binding z-score [2] | PBM binding z-score [3] | PBM binding z-score [4] | PBM binding z-score [5] | PBM binding z-score [6] | PBM binding z-score [7] | PBM binding z-score [8] | PBM binding z-score [9] | PBM binding z-score [10] | PBM binding z-score [11] | PBM binding z-score [12] | PBM binding z-score [13] | PBM binding z-score [14] | PBM binding z-score [15] | PBM binding z-score [16] | PBM binding z-score [17] | PBM binding z-score [18] | PBM binding z-score [19] | PBM binding z-score [20] |
| --- | --- | --- | --- | --- | --- | --- | --- | --- | --- | --- | --- | --- | --- | --- | --- | --- | --- | --- | --- | --- |
| GCTGCTAGGCCAGGTTGGTCAGCTAACGGGTACG | -1 | -1.03 | -0.776 | -1.31 | -1.37 | -1.27 | -0.607 | -1.01 | -1.22 | -1.17 | -0.104 | -0.575 | -1.57 | -1.24 | -1.2 | -1.06 | -0.918 | -0.979 | -0.954 | 0.166 |
| TGAATGAGGTTATAAGATCAGCGAACGTTGCAAA | 1.21 | 1.34 | -0.415 | 0.765 | -0.436 | 2.88 | 1.18 | 1.89 | 0.811 | 1.34 | 1.18 | 2 | 0.4 | -0.321 | -0.104 | 0.634 | -0.373 | 1.33 | -0.341 | 1.06 |
| CCTACTGGGCCAAAGGTCATTCATTCCAATGCTC | 4.99 | 5.4 | 5.18 | 5.18 | 1.33 | 6.7 | 12.2 | 10.6 | 10.6 | 11.8 | 5.26 | 6.63 | 2.52 | -0.185 | 4.56 | 5.58 | 2.49 | 6.3 | 1.85 | 4.46 |
| TCTTGTAGATCAAGCAGGTTAAGAACGCCTGAGT | 0.558 | 0.44 | -0.0745 | 0.534 | -0.492 | 0.851 | -0.197 | 1.21 | 2.6 | 1.7 | 1.42 | 0.613 | -0.194 | -0.44 | -0.0997 | 0.399 | 0.197 | 0.48 | -0.305 | 0.23 |
| CTCGAAAGGTCGGTTGATGTGAGTATACGGATAA | 1.88 | 1.52 | -0.145 | 1.45 | 0.455 | 2.31 | 0.418 | 0.917 | 0.204 | 0.223 | 0.122 | 0.641 | 0.802 | 0.00433 | 1.37 | 1.07 | 0.216 | 1.41 | 0.252 | 2.86 |
| TGAATGAGGTTATAAGATCAGGGAACGTTGCAAA | 1.18 | 1.31 | -0.538 | 0.8 | -0.0754 | 2.61 | 1.22 | 1.75 | 0.754 | 1.38 | 1.08 | 1.54 | 0.481 | 0.281 | -0.132 | 0.601 | -0.261 | 1.25 | 0.0131 | 1 |
| ACTAGTTGGTCCGCTGAGGTCACACACAATTCGG | 2.59 | 2.61 | 1.91 | 3.24 | 0.456 | 3.57 | 1.38 | 1.99 | 0.517 | 1.36 | 0.592 | 1.67 | 0.377 | -0.126 | 2.76 | 4.69 | 2.24 | 4.51 | 0.677 | 2.97 |
| TCTTGTAGATCAATAGTGGTTAAGAAAGTGCGCT | 0.499 | 0.37 | -0.000472 | 0.00968 | 0.297 | 0.451 | -0.385 | 1.4 | 2.83 | 2.06 | 1.98 | 0.303 | 0.28 | 1.33 | 0.545 | 0.46 | 0.364 | 0.481 | 0.947 | 0.0691 |
| CTTCGGAGGACAACAGGAGGTCAGAGCTGCCAGA | 1.34 | 2.65 | 2.21 | 1.45 | -0.45 | 2.23 | 0.516 | 0.602 | -0.765 | 0.051 | 0.0715 | 0.767 | -2.3 | -1.62 | 1.69 | 2.41 | 0.525 | 2.64 | 0.557 | 2.98 |
| CAAACTAGGCCACCGGAAGGTCAAAGTCCGCATG | 2.96 | 3.08 | 3.39 | 3.15 | 0.364 | 4.46 | 5.26 | 5.14 | 1.86 | 4.33 | 7.33 | 6.74 | 1.26 | 1.26 | 3.52 | 3.81 | 1.26 | 4.32 | 1.24 | 3.54 |
| GGAACGAGGCCAAAGTTGATAGCATCTGTCGACG | 0.0318 | -0.0376 | -0.578 | -0.183 | -0.827 | 3.46 | 5.8 | 6.25 | 5.14 | 6.31 | 2.57 | 2.98 | -0.146 | -0.0906 | 0.104 | 0.113 | -0.124 | 0.441 | -0.395 | 1.33 |
| ATCGCTAGGTAACAAGTTCAGTGAAAGAGAGGAC | -0.045 | 0.0443 | -0.0365 | -0.0294 | -0.328 | 0.506 | 0.393 | 0.468 | -0.139 | 0.219 | -0.0634 | 0.674 | 0.226 | 0.479 | 0.192 | 1.13 | 1.05 | 0.46 | -0.284 | 1.38 |
| CCTACTGGGACAAGGTCATTGATCAGTCAAAGCA | 3.62 | 3.43 | 1.26 | 3.06 | 0.0323 | 4.22 | 4.54 | 4.7 | 1.99 | 3.78 | 3.79 | 4.66 | -0.0252 | -0.0828 | 2.28 | 3.8 | 1.59 | 3.89 | 0.375 | 3.26 |
| TCAGACAGGTGAAGGTAACGCAGGTACGCAGTCG | 0.226 | 0.481 | -0.607 | 0.397 | -0.402 | 1.16 | 0.779 | 1.98 | 3.58 | 2.71 | 2.13 | 1.24 | 0.76 | 0.126 | -0.401 | 0.411 | -0.161 | 0.66 | 0.254 | 1.16 |
